Screening results (PubChem)
Sampled rows, rich in hits. Any-hit rate of the full collection: about 5.4%.
rCAG RNA binder = binders of r(CAG) RNA repeats, primary screen, biochemical, fluorescence | r(CAG) RNA repeat, TO-PRO-1 dye displacement fluorescence | inhibition, % at 3 µM | 1.3% of 370,000 active | AID 651821, 2012;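 active means inhibition above the plate cutoff, the mean of all test compounds on that plate plus 3 SD, cut at about 35% in these data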;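 further: higher means more dye released from RNA so lower well fluorescence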
A3G deaminase = APOBEC3G DNA deaminase inhibitors, primary screen, biochemical, fluorescence, single-stranded DNA substrate, uHTS; inhibition, % at 20 µM; recombinant A3G, ssDNA deamination FAM/TAMRA fluorescence; AID 493012, 2011; 0.28% of 330,000 active;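 active means inhibition of at least 40% at 20 µM, with no more than 30% in the related APOBEC3A deaminase screen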
PHOSPHO1 inh = PubChem AID 1565; Phosphoethanolamine/phosphocholine phosphatase (Homo sapiens), Q8TCT1; recombinant PHOSPHO1, absorbance phosphatase assay; inhibition, % at 13.3 µM; 1.1% of 290,000 active; in the data active means inhibition above about 60%
Target sequence (Q8TCT1 whole entry, looked up): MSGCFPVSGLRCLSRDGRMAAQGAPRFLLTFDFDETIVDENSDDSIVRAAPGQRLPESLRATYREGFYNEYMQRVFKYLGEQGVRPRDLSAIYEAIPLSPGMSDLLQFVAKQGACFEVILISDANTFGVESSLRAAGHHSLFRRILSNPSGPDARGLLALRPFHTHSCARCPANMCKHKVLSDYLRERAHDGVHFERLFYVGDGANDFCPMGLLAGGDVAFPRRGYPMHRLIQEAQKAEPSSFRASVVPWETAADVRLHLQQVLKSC
A3A deaminase = APOBEC3A ssDNA deaminase inhibitors, primary screen, selectivity assay for APOBEC3G inhibitor project, biochemical, FAM/TAMRA oligo cleavage fluorescence; DNA dC->dU-editing enzyme APOBEC-3A (Homo sapiens), P31941; recombinant A3A, FAM/TAMRA ssDNA deamination fluorescence; inhibition, % at 20 µM; 0.41% of 330,000 active; AID 493011, 2011;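 active means at least 40% inhibition at 20 µM here, with at most 30% in a related deaminase screen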
Target sequence (P31941 whole entry, looked up): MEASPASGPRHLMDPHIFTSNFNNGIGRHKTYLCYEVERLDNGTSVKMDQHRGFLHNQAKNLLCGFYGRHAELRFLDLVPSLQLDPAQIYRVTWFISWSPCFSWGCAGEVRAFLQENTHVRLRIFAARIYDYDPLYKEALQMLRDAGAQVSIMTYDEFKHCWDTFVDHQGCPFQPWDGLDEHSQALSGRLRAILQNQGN
ALR inh = inhibitors of human ALR sulfhydryl oxidase, primary screen, biochemical, H2O2 detection, HRP-luminol luminescence, single point; FAD-linked sulfhydryl oxidase ALR (Homo sapiens), P55789; purified ALR, DTT oxidation; inhibition, % (test concentration not listed); 3.8% of 290,000 active;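 active means mean replicate inhibition above about 79%, with every replicate also reaching it, limit read from the data; inconclusive means only one of the two criteria met; inactive means mean below limit and not every replicate reaching it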
Target sequence (P55789 whole entry, looked up): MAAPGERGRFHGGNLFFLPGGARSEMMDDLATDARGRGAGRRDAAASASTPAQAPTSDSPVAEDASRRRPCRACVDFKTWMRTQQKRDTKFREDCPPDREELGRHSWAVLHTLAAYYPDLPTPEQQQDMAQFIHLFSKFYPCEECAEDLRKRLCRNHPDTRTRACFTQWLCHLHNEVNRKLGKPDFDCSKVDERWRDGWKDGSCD
aDG glyco up = activators of alpha-DG glycosylation, primary screen, uHTS, Pro5-aDG cells, AlphaScreen | AID 624168, 2012 | alpha-DG glycosylation AlphaScreen (IIH6); 0% Pro5, 100% B10-LARGE cell signal | activation, % at 10 µM | 0.22% of 360,000 active;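 active means activation of at least 8% versus controls, or a plate z-score of at least 8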;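 further: Pro5 are CHO cells carrying HIG-tagged alpha-DG that lacks glycosylation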
Large screens that a line does not name were inactive.

Clc1ccccc1-c1nn2c(Cn3cnc4ccccc43)nnc2s1	PHOSPHO1 inh 83.7
Cc1ccc(S(=O)(=O)NC(=O)ON=Cc2ccc3c(c2)OCO3)cc1	none (no result: A3G deaminase, PHOSPHO1 inh, A3A deaminase, ALR inh, aDG glyco up)
O=C(CNc1ccccc1)N/N=C/c1c[nH]c2ccccc12	ALR inh 89
Clc1cccc(-c2nnc3sc(-c4ccc5c(c4)OCO5)nn23)c1	PHOSPHO1 inh 75.4 (no result: rCAG RNA binder, A3G deaminase, A3A deaminase, ALR inh, aDG glyco up)
Cc1ccc(S(=O)(=O)N2CCOCC2)cc1NC(=O)CSc1nc2ccccc2c(=O)n1Cc1ccccc1	none
Nn1c(SCc2ccc([N+](=O)[O-])cc2)nnc1-c1cc(-c2ccccc2)n[nH]1	none (no result: A3G deaminase, PHOSPHO1 inh, A3A deaminase, ALR inh, aDG glyco up)
COC(=O)[C@H](CC(C)C)N(Cc1cn(Cc2ccc(C)cc2)nn1)S(=O)(=O)c1ccccc1Br	none (no result: A3G deaminase, PHOSPHO1 inh, A3A deaminase, ALR inh, aDG glyco up)
COc1ccc(NC2CCCN(C(=O)c3ccc(CSC)o3)C2)cc1OC (configuration not stated)	ALR inh 99
N/C(=N/O)c1ccccc1N1CCC(Cc2ccccc2)CC1	ALR inh 92
CC(=O)N1CCN(C(=S)c2ccc(N(C)C)cc2)CC1	PHOSPHO1 inh 90, ALR inh 98
CCn1c(-c2cc(Br)cc(OC)c2O)nc2cc(S(=O)(=O)N(C)C)ccc21	ALR inh 91
O=c1[nH]cnc2ncc(-c3ccc(O)cc3)nc12	ALR inh 100 (no result: PHOSPHO1 inh)
Cc1c(Cl)sn(-c2ccc(Cl)cc2)c1=O	A3G deaminase 43.6 (no result: ALR inh)
O=c1c2ccccc2c(/C=N/NS(=O)(=O)c2ccccc2)c(O)n1-c1ccccn1	ALR inh 98.1
CN(C)c1ccc(C(=S)N2CCOCC2)cc1	ALR inh 99
NC(=O)c1c(NC(=O)c2ccccc2Cl)sc2c1CCC2	ALR inh 91.2 (no result: PHOSPHO1 inh)
O=C(NC1CC1)c1ccc2snnc2c1	none (no result: ALR inh)
O=C(CN1CCCC1)Nc1ccccc1Cl	none
CCOC(=O)C1CCN(C(=O)c2ccc3c(Cl)c4c(nc3c2)CCCC4)CC1	ALR inh 95.4
O=C(Nc1cccc(Cl)c1)c1csc(COCCO)n1	none (no result: A3G deaminase, PHOSPHO1 inh, A3A deaminase, ALR inh)
COCC1OC(OC(C)C(O)c2cnc3nc(N)[nH]c(=O)c3n2)C(O)C(OC)C1O (configuration not stated)	none (no result: A3G deaminase, PHOSPHO1 inh, A3A deaminase, ALR inh)
Cc1cc2c(SCC(=O)Nc3cccc(O)c3)ncnc2s1	rCAG RNA binder 54 (no result: A3G deaminase, PHOSPHO1 inh, A3A deaminase, ALR inh)
CSCCCNC(=O)C1CCN(S(=O)(=O)c2ccc3[nH]c(=O)oc3c2)CC1	none (no result: A3G deaminase, PHOSPHO1 inh, A3A deaminase, ALR inh, aDG glyco up)
COC(=O)[C@@]12C[C@@H](CC(=O)NCC3CCCCC3)C(=O)N(Cc3ccccc3)C1=CCC(C)(C)C2	none (no result: A3G deaminase, PHOSPHO1 inh, A3A deaminase, ALR inh)
CCOC(=O)C(C)On1c(-c2ccccc2)nc2ccc([N+](=O)[O-])cc21 (configuration not stated)	ALR inh 97
O=C(/C=C/c1ccccc1)Nc1sc2c(c1C(=O)O)CCC2	none (no result: ALR inh)
CCOC(=O)C1=C(CSc2nc(CC)c(C)cc2C#N)OC(N)=C(C#N)C1c1ccc(OC)cc1 (configuration not stated)	none (no result: ALR inh)
COc1ccc(C(=O)NCc2nnc(SCC(=O)c3ccc(F)cc3)n2C)cc1OC	ALR inh 94 (no result: PHOSPHO1 inh)
c1ccc2c(c1)ncn2Cc1nnc2sc(-c3ccc4c(c3)OCO4)nn12	PHOSPHO1 inh 66.7
Cc1ccc(C(=O)c2c(NC(=O)c3cccnc3)sc3c2CCCC3)cc1	ALR inh 94.6
O=C1CCCCC/C1=N/Nc1ccc(OCc2ccccc2)cc1	ALR inh 99.1
CC1CCN(C(=S)NCCc2ccccc2)CC1	PHOSPHO1 inh 88
C(=N\Nc1nncc2ccccc12)/c1ccccc1	none
CCOc1ccc(CNc2ccc3c(c2)ncn3C)cc1	ALR inh 82.2
COc1cc(/C=C2\SC(=S)N(Nc3ccccc3)C2=O)ccc1O	ALR inh inconclusive
Cc1cc(C)nc(NS(=O)(=O)c2ccc(NS(=O)(=O)c3ccccc3)cc2)n1	none
CS(=O)(=O)N1CCN=C1SCc1ccc([N+](=O)[O-])cc1	ALR inh 99
COC(=O)C1=C(C)N(Cc2ccc(C(F)(F)F)cc2)C(=NCc2ccc(OC)cc2)NC1c1ccccc1C(F)(F)F (configuration not stated)	none (no result: A3G deaminase, PHOSPHO1 inh, A3A deaminase, ALR inh, aDG glyco up)
Cc1cc(C)cc(C(=O)OCCN(C)C2CN(Cc3cn(Cc4ccccc4C(F)(F)F)nn3)S(=O)(=O)C2)c1 (configuration not stated)	none (no result: A3G deaminase, PHOSPHO1 inh, A3A deaminase, ALR inh, aDG glyco up)
Cc1cc(C)c2oc(=O)cc(CN3CCOCC3)c2c1	none
COC(=O)[C@H](CC(C)C)N(CCCc1cn(Cc2ccc(C)cc2)nn1)S(=O)(=O)c1ccc(F)cc1Br	none (no result: A3G deaminase, PHOSPHO1 inh, A3A deaminase, ALR inh, aDG glyco up)
C=CCNc1nc2c3ccccc3n(C(C)=O)c2s1	PHOSPHO1 inh 69.9, ALR inh 96.3
O=C(Nc1ccc2ncccc2c1)c1cc(-c2ccc(Cl)cc2)nc2ccccc12	none (no result: A3G deaminase, PHOSPHO1 inh, A3A deaminase, ALR inh, aDG glyco up)
Cc1[nH]c2ccccc2c1/C=N/Nc1ccc([N+](=O)[O-])cc1S(=O)(=O)Nc1ccc(Cl)cc1	none (no result: ALR inh)
CCOC(=O)c1c(-c2ccc(C)o2)csc1NC(=O)COC(=O)c1cccs1	none
CC1(C)Cc2c(sc3[nH]c(=S)n(Cc4ccco4)c(=O)c23)CO1	ALR inh 98
Cc1[nH]c2ccccc2c1N=Nc1ccccc1F	ALR inh 98.7
O=C(CSc1ccc(-c2ccco2)nn1)Nc1ccc(F)cc1	none
CCn1c(SCC(=O)NNC(=S)Nc2ccc(C)cc2)nnc1-c1ccc(Cl)cc1	ALR inh 96.5
COc1ccc(CC(=O)NCc2nnc(SCC(=O)Nc3ccc(OC)cc3)n2C)cc1	PHOSPHO1 inh 65.8
CCOC(=O)c1ccc(NC(=O)CSc2nnc(SCc3cccc4ccccc34)s2)cc1	none (no result: A3G deaminase, PHOSPHO1 inh, A3A deaminase, ALR inh, aDG glyco up)
O=C(Nc1ccccc1N1CCCC1)c1ccc(Br)o1	ALR inh 98
O=C(NCCN1CCOCC1)c1ccc2c(c1)N(Cc1ccccc1)C(=O)CS2	none
COC(=O)[C@]1(CNC(=O)Nc2ccc(C)c(Cl)c2)CC(=O)N(C)[C@@H]1c1ccccc1	none (no result: A3G deaminase, PHOSPHO1 inh, A3A deaminase, ALR inh, aDG glyco up)
O=C(NCc1ccccn1)[C@@H]1CCCN1C(=O)[C@@H]1CCCN1C(=O)c1c(F)cccc1F	none (no result: A3G deaminase, PHOSPHO1 inh, A3A deaminase, ALR inh)
COC(=O)[C@]12C[C@H](CC(=O)NCc3cccc(C(F)(F)F)c3)C(=O)N(Cc3ccccc3)C1=C[C@H](C(C)(C)C)O[C@@H]2C	none (no result: A3G deaminase, PHOSPHO1 inh, A3A deaminase, ALR inh, aDG glyco up)
